Source: PubChem BioAssay
TRHR agonist: agonists of human TRH receptor. P34981. actives 0.18% (n = 360,000). activation, % at 2 µM. TRHR cells, calcium flux fluo-8, FDSS agonist mode
Target sequence (P34981 whole entry, looked up): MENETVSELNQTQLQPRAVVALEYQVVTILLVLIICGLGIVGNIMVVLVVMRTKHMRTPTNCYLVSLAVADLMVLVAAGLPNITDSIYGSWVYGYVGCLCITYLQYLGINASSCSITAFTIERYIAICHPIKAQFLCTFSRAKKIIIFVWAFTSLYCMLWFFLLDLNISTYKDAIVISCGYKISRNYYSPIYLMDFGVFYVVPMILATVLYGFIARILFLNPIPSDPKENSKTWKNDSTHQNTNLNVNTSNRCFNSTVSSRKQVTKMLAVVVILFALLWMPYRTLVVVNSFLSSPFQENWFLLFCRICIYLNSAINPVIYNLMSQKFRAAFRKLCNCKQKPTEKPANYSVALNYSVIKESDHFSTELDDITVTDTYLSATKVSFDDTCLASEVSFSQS
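Fluo-8-loaded TRHR cells; 10 s baseline, compound added, kinetic Ca2+ fluorescence read 1/s, agonist mode.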
TRHR enhancer: allosterically enhances the human TRH receptor. P34981. TRHR cells, fluo-8 calcium fluorescence, EC20 TRH enhancement. enhancement, % at 2 µM. actives 0.66% (n = 360,000); in the data active = enhancement above about 30%
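TRHR-expressing cells loaded with fluo-8 calcium dye were read kinetically (ex 480/em 530) during compound addition, then stimulated with an EC20 of TRH (10 nM final). Enhancement of the Gq-mediated intracellular calcium response was scored.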
D1 antagonist: blocks dopamine activation of the human D1 receptor. AID 504652. HEK293 TREx D1 cells, calcium flux, dopamine EC80; active compounds read low. actives 3.2% (n = 360,000). P21728. activity change, negative = inhibition, % at 10 µM; in the data active = activity change below about -30%
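Tetracycline-induced HEK293 Trex D1 cells, force-coupled to calcium, dye-loaded; compounds added and read 180 s, then EC80 dopamine added and calcium flux tracked kinetically another 180 s.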
D1 potentiator: potentiators of human D1 dopamine receptor. HEK293 TREx D1 cells, calcium flux, dopamine EC20 potentiation. actives 0.036% (n = 360,000). potentiation, % at 10 µM. AID 504651. P21728; in the data active = potentiation above about 30%
D1 agonist: human D1 receptor agonism | P21728 | HEK293 T-REx D1 cells, calcium flux, agonist mode | activation, % at 2 µM | actives 1% (n = 360,000) | AID 504660
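Tetracycline-induced HEK293 TREx D1 cells, force-coupled to calcium signalling, were dye-loaded with a no-wash calcium kit. Compound was pin-added after a 10 s baseline. Fluorescence was read kinetically at 1 cycle/s for 180 s, with calcium rises flagged as agonism.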
A number is an active result; . = inactive; / = no result given. Sampled rows, rich in hits. Any-hit rate of the full collection: about 4.7%. Cut-off read from the data, not from the text of the source, unless noted: active = activation above about 30%; inactive = the rest.

SMILES | TRHR agonist | TRHR enhancer | D1 antagonist | D1 potentiator | D1 agonist
CCc1cccc(C)c1NC(=O)C1=C(C)C(=O)OC12CCC(C)CC2 (stereo not given) | . | . | . | . | .
CCc1c(C)sc2c1CCN(C(=O)Nc1cc(Cl)c(OC)cc1OC)C2c1ccccc1 (stereo not given) | . | . | . | . | .
Cc1ccc(Nc2c(-c3ccc(N4CCOCC4)cc3)nc3c(C)cccn23)cc1 | . | . | -32 | . | .
C#CCOCCOCCOCCNc1nc(N2CCN(C(=O)CCCCCCCCCCNC(=O)Cn3cc(CCCCCN)nn3)CC2)nc(N2CCN(C(=O)CCCCCCCCCCNC(=O)Cn3cc(CCCCCN)nn3)CC2)n1 | . | . | . | 53 | 38
Cc1cc(Oc2nc3ccccn3c(=O)c2/C=C(\C#N)C(=O)NC2CCS(=O)(=O)C2)ccc1Cl (stereo not given) | . | . | -30.0 | . | .
CCCCNc1sc(S(=O)(=O)CCC)nc1S(=O)(=O)c1ccc(C)cc1 | . | . | . | . | .
CCN(CC)C(=O)Cn1cc(C(=O)C(=O)NCCc2ccc(S(N)(=O)=O)cc2)c2ccccc21 | . | . | -74 | . | .
CCOc1ccc(NC(=O)c2c[nH]n3c(=O)cc(C4CCN(C(=O)OC(C)(C)C)CC4)nc23)cc1 | . | . | -32 | . | .
COc1ccc(NC(=O)Cn2c(SCc3ccc(F)cc3)nc3cccnc32)c(OC)c1 | . | . | . | . | .
CCN(CC)CCCNC(=O)c1ccc2c(=O)n(CCc3ccccc3)c(=O)[nH]c2c1 | . | . | . | . | .
CC(C)CN(C(=O)COC(=O)c1cccnc1Cl)c1c(N)n(Cc2ccccc2)c(=O)[nH]c1=O | . | . | -34.9 | . | .
COC(=O)c1c(C)oc2ccc(N(C(=O)c3ccncc3)S(=O)(=O)c3cc(C)ccc3C)cc12 | . | . | . | . | .
CCc1cc(Br)ccc1N1C(=O)C2CC=CCC2C1=O (stereo not given) | . | . | -40.6 | . | .
O=C(Cc1csc(NC(=O)Nc2cccc(Cl)c2)n1)NCc1ccccn1 | . | . | -31 | . | .
O=C(/C=C/c1ccc(F)cc1)NC(=S)N1CCOCC1 | . | 37.2 | . | . | .
COC(=O)c1cc(S(=O)(=O)N2CCC(c3cc(OC)ccc3OC)C2)c[nH]1 (stereo not given) | . | . | . | . | .
O=C(Nc1ccc2snnc2c1)Nc1cccc2ccccc12 | . | . | . | . | .
O=C(Nc1cccc(F)c1)c1ccc2c(c1)N(Cc1ccccc1)C(=O)c1ccccc1S2(=O)=O | . | . | . | . | .
CCc1ccc(S(=O)(=O)c2nnn3c2nc(NC2CCCC2)c2sccc23)cc1 | . | . | -31.5 | . | .
Cc1ccc2cc(CN(C)C(=O)c3cccc(Cl)c3)c(=O)[nH]c2c1 | . | . | . | . | .
Cc1ccc(-n2nc(CO)c(C(=O)NCCCc3ccccc3)n2)cc1C | . | . | . | . | .
CCc1nc2ccccc2n1CC(=O)N1CCN(Cc2ccccc2)CC1 | . | . | . | . | .
CCn1cc(NC(=O)Nc2ccccc2C(=O)OC)c(C(N)=O)n1 | . | . | . | . | .
O=C1NC2=C(C(=O)CCC2)C(c2ccc3ncccc3c2)N1 (stereo not given) | . | . | -40 | . | .
CCOc1ccc(S(=O)(=O)Nc2nc3ccccc3nc2-n2ccc(=NC(=O)c3ccccc3C)cc2)cc1 | . | . | . | . | 62
SMILES | TRHR agonist | TRHR enhancer | D1 antagonist | D1 potentiator | D1 agonist
O=S(=O)(Cc1ccc(Cl)cc1)NCc1ccc2c(c1)OCO2 | . | . | -36 | . | .
C/C=C(\C)C(=O)Nc1cccc(C2=NOC3(C2)C[C@H](C(N)=O)N(C(=O)c2cc([N+](=O)[O-])cc([N+](=O)[O-])c2)C3)c1 (stereo not given in full) | . | . | -64 | . | .
COc1cc(S(=O)(=O)NCc2ccccc2)ccc1-n1cnnn1 | . | . | . | / | .
CC(C(=O)Nc1cc(Cl)cc(Cl)c1)N1CCCC1 (stereo not given) | . | . | . | . | 33.0
CCOc1ccc(-n2nc3ccc(N)cc3n2)cc1 | . | . | . | . | .
O=C(NCCc1ccc(Cl)cc1)c1ccc(CSCc2ccccc2Cl)o1 | . | . | . | . | 31
COc1ccc(CCNc2nc(C)nc3c2nnn3Cc2ccccc2)cc1 | . | . | -56.7 | . | .
CCCCc1c(C)[nH]c(C(=O)OCC)c1C | . | . | . | . | .
O=C(c1cc(-c2cccs2)on1)N1CCN(c2ccc(F)cc2)CC1 | . | . | . | . | .
COc1cccc(CNCc2ccc(OC)cc2OC)c1 | . | . | . | . | .
Cc1ccc(CNC(=O)CSc2ncc(C(=O)Nc3ccccc3)c(=O)n2C)cc1 | . | . | . | . | .
